Consider 65 compounds from PubChem BioAssay AID602342 (Broad Institute, 2012).

The whole screen tested about 340,000 compounds, of which about 1,000 (0.29%) were called active. The entries come from a sample that favours actives as a whole. Values without a mark were called inactive.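 The calls were made as follows: active = mean replicate activation score at least 90 and every replicate individually at or above 90; inconclusive = only one of the two criteria met; inactive = neither criterion met.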

The test is described as follows: miR-122 Renilla sensor signal increase in Huh7, primary screen, miR-122 inhibitor project, cell-based, single point, plate reader (AID 602342).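 Also: higher luciferase means less miR-122 activity so hits act as miR-122 inhibitors.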 The settings on record: Huh7 miR-122 Renilla luciferase sensor, 48 h, stronger effect = higher value, neutral wells = 0, positive control = 100; at 16.7 µM unless noted.
Take `CSc1nc2ccc(NC(=O)c3c(F)cccc3F)cc2s1`: the activation (reporter increase) is -16% [at 12.5 µM].

Take `Cc1ccc(-c2ccc3c(c2)O[C@@H](CN(C)C(=O)CC2CC2)[C@@H](C)CN([C@@H](C)CO)S3(=O)=O)cc1`: the activation (reporter increase) is 12.9%.

With `COc1ccc(F)cc1S(=O)(=O)Nc1ccc2c(c1)OCO2`, the activation (reporter increase) was 99.7% [at 12.5 µM] (active).

In the case of `COCC(=O)Nc1ccc2c(c1)C(=O)N(C)[C@H]1CC[C@@H](CC(=O)NCc3cccc(F)c3)O[C@H]1CO2`, the activation (reporter increase) is 62.5%.

Take `CCOc1ncccc1C(=O)NNC(=O)c1cccc(S(=O)(=O)Nc2ccccc2OC)c1`: the activation (reporter increase) was -0.667% [at 12.5 µM].

Turning to `O=C(/C=C/c1ccc2c(c1)OCCO2)c1ccc(O)cc1`, the activation (reporter increase) was 7.01% [at 12.5 µM].

With `Cn1c(=O)n(C)c2cc(S(=O)(=O)Nc3ccc(F)cc3)ccc21`, the activation (reporter increase) was 44% [at 12.5 µM].

As to `CN(C)CCCNC(=O)C[C@@H]1C=C[C@H](NC(=O)Cc2cccnc2)[C@H](CO)O1`, the activation (reporter increase) is 15.8%.

For the compound `O=C1c2ccccc2C2=Nc3ccccc3SC(c3ccccc3F)C12` (stereo not given), the activation (reporter increase) is 162% [at 12.5 µM] (active).

Consider `CN1C(=O)c2cc(NC(=O)c3cscn3)ccc2OC[C@@H]2O[C@H](CC(=O)N3CCCCC3)CC[C@H]21`, for which the activation (reporter increase) was 4.63%.

As to `COc1ccc(OC)c(S(=O)(=O)Nc2cccc(-c3ccc4nncn4n3)c2)c1`, the activation (reporter increase) is 333% [at 12.5 µM] (active).

On to `O=C(CN1CCOCC1)Nc1c(Cl)cc(Cl)cc1Cl`, for which the activation (reporter increase) is -6.99% [at 12.5 µM].

With `CC1=C(C)CC(C(=O)NNC(=O)c2ccccc2O)C(C(=O)O)C1` (stereo not given), the activation (reporter increase) was 151% [at 12.5 µM] (active).

For `Cc1noc(C)c1NC(=O)Nc1ccc2c(c1)C(=O)N([C@H](C)CO)C[C@@H](C)[C@H](CN(C)C(=O)Nc1cccc3ccccc13)OCCCC[C@@H](C)O2`, the activation (reporter increase) is 0.113%.

Take `O=C(Oc1ccc(C(=S)N2CCOCC2)cc1)c1ccc(F)cc1`: the activation (reporter increase) was 330% [at 12.5 µM] (active).

With `Cc1ccc(NS(=O)(=O)c2ccc(F)cc2)nc1`, the activation (reporter increase) is 4.41% [at 12.5 µM].

`C[C@@H]1CN([C@@H](C)CO)S(=O)(=O)c2ccc(-c3cccc(C(=O)N(C)C)c3)cc2O[C@@H]1CN(C)C(=O)Nc1ccccc1`: the activation (reporter increase) was 18.2%.

As to `CCC(=O)N1[C@H](CO)[C@@H]2c3ccccc3N(S(=O)(=O)c3ccccc3C)C[C@@H]21`, the activation (reporter increase) is 0%.

For `O=C(O)c1ccc(F)c(S(=O)(=O)Nc2ccccc2)c1`, the activation (reporter increase) is 3.15% [at 12.5 µM].

For the compound `CCN(C[C@@H]1[C@H](c2ccccc2)[C@@H](CO)N1CC1CC1)C(=O)c1ccccn1`, the activation (reporter increase) was -7.14%.

Consider `Cc1cc(-c2ccc(C)c(S(=O)(=O)NCCCN(Cc3ccccc3)C(C)C)c2)on1`, for which the activation (reporter increase) was 46.4% [at 12.5 µM].

In the case of `CN(C)C(=O)C[C@@H]1CC[C@H]2[C@@H](COC[C@H](O)CN2S(=O)(=O)c2ccccc2)O1`, the activation (reporter increase) is 0.2%.

For the compound `COc1ccc(NC(=O)N(C)C[C@H]2Oc3ccc(NS(=O)(=O)c4ccc(C)cc4)cc3C(=O)N([C@@H](C)CO)C[C@H]2C)cc1`, the activation (reporter increase) is 3.8%.

`CS(=O)(=O)N(CC(=O)Nc1ccc(F)cc1)C1CCCCC1`: the activation (reporter increase) was 0.106% [at 12.5 µM].

With `Cn1cnc(S(=O)(=O)N2C[C@@H](O)COC[C@H]3O[C@@H](CC(=O)NCc4ccc(F)cc4)CC[C@@H]32)c1`, the activation (reporter increase) is 2.69%.

For the compound `C[C@H](CO)N1C[C@H](C)[C@H](CN(C)CC2CCCCC2)Oc2c(NC(=O)c3cnccn3)cccc2C1=O`, the activation (reporter increase) was 119% (active).

On to `C[C@@H]1CCCCO[C@@H](CN(C)Cc2ccncc2)[C@H](C)CN([C@@H](C)CO)C(=O)c2cc(N(C)C)ccc2O1`, for which the activation (reporter increase) was 9.37%.

As for `CO[C@@H]1CN(C)C(=O)c2ccc(NC(=O)C3CCC3)cc2OC[C@H](C)N(C(=O)CN(C)C)C[C@H]1C`, the activation (reporter increase) was -7.5%.

Consider `COc1ccc(F)cc1S(=O)(=O)NCC(c1ccc2c(c1)OCO2)N1CCN(C)CC1` (stereo not given), for which the activation (reporter increase) is 2.63% [at 12.5 µM].

On to `CCc1ccc(-c2cc(C)no2)cc1S(=O)(=O)NCCc1ccc(S(N)(=O)=O)cc1`, for which the activation (reporter increase) was 124% [at 12.5 µM] (active).

For the compound `O=[N+]([O-])c1ccccc1/C=C/CN1CCCC(CO)C1` (stereo not given), the activation (reporter increase) is 4.13% [at 12.5 µM].

On to `C[C@H](CO)N1C[C@H](C)[C@H](CN(C)C)Oc2ccc(NC(=O)c3ccncc3)cc2CC1=O`, for which the activation (reporter increase) is 5.36%.

For the compound `O=C(Oc1ccc(F)cc1)N1CCOCC1`, the activation (reporter increase) was -3.21% [at 12.5 µM].

For `CC(=O)Nc1ccc2nc(NC(=O)CS(=O)(=O)c3ccc(F)cc3)sc2c1`, the activation (reporter increase) is 5.07% [at 12.5 µM].

As for `COc1ccc(CCNC(=O)c2ccccc2OCc2ccccc2)cc1`, the activation (reporter increase) was -1.62% [at 12.5 µM].

In the case of `Cc1ccc(C(=O)Nc2ccccc2-c2ccccc2)cc1S(=O)(=O)Nc1ccccc1`, the activation (reporter increase) was 94% [at 12.5 µM] (active).

Regarding `CCCC(=O)Nc1nc2ccc(NC(=O)c3c(F)c(F)c(OC)c(F)c3F)cc2s1`, the activation (reporter increase) is 143% [at 12.5 µM] (active).

As for `CNC(=O)C[C@@H]1CC[C@H]2[C@H](COc3ccc(NC(=O)c4cccc(OC)c4)cc3C(=O)N2C)O1`, the activation (reporter increase) is -50%.

In the case of `CC(C)CNS(=O)(=O)c1ccc(CCC(=O)NCc2ccc(Cl)cc2)cc1`, the activation (reporter increase) is 15.1% [at 12.5 µM].

As for `CCC(=O)N1[C@@H](CO)[C@@H]2c3ccccc3N(C(=O)c3ccccc3F)C[C@@H]21`, the activation (reporter increase) was -12.6%.

As for `CCOc1ccc(S(=O)(=O)Nc2ccncc2)c(C)c1C`, the activation (reporter increase) was 20.9% [at 12.5 µM].

In the case of `O=C(C1CCC1)N1C[C@H]2[C@@H](c3ccccc31)[C@@H](CO)N2C(=O)c1ccccc1F`, the activation (reporter increase) is -20%.

For `O=C(Nc1cc(S(=O)(=O)Nc2ccc(Cl)cc2)ccc1O)c1ccc(F)cc1F`, the activation (reporter increase) is 118% [at 12.5 µM] (active).

For the compound `O=C(NNC(=O)c1cc(S(=O)(=O)N2CCCCC2)ccc1Cl)c1ccccc1O`, the activation (reporter increase) is -7.51% [at 12.5 µM].

Consider `CC1=C(C)CC(C(=O)NNC(=O)c2csc3c2CCC(C(C)(C)C)C3)C(C(=O)O)C1` (stereo not given), for which the activation (reporter increase) is -0.996% [at 12.5 µM].

As for `C[C@@H]1CN([C@@H](C)CO)C(=O)Cc2cc(NC(=O)C3CC3)ccc2O[C@H]1CN(C)C(=O)NC1CCCCC1`, the activation (reporter increase) is 0.966%.

In the case of `CCC(=O)N1[C@@H]2c3ccc(-c4cccnc4)c(=O)n3C[C@H]1[C@H](CO)[C@H]2C(=O)N1CCc2ccccc2C1`, the activation (reporter increase) was 2.45%.

In the case of `C[C@H](CO)N1C[C@H](C)[C@@H](CN(C)Cc2ccc3c(c2)OCO3)Oc2c(NC(=O)C3CCOCC3)cccc2C1=O`, the activation (reporter increase) is 319% (active).

Take `CC(=O)NS(=O)(=O)c1ccc(NC(=S)NC(=O)C(C)(C)C)cc1`: the activation (reporter increase) was -3.58% [at 12.5 µM].

On to `O=C1c2ccccc2C(=O)C1c1ccccc1F`, for which the activation (reporter increase) is -3.15% [at 12.5 µM].

With `O=C(Nc1cccc(S(=O)(=O)NC2=NCCC2)c1)c1ccc(F)cc1F`, the activation (reporter increase) was 0.138% [at 12.5 µM].

Consider `CC(C)c1cc(C(=O)N/N=C/C(Br)=C/c2ccccc2)n[nH]1`, for which the activation (reporter increase) is 122% [at 12.5 µM] (active).

Regarding `COc1ccccc1CNS(=O)(=O)c1cc2c3c(c1)CCC(=O)N3CCC2`, the activation (reporter increase) was 6.96% [at 12.5 µM].

With `CC(C)NC(=O)Nc1ccc2c(c1)C(=O)N([C@H](C)CO)C[C@@H](C)[C@H](CN(C)S(C)(=O)=O)O2`, the activation (reporter increase) was 3.33%.

For `COc1ccccc1-c1cc(NC(C)=O)c2ncc(-c3ccc(F)cc3)n2c1`, the activation (reporter increase) was 5.94% [at 12.5 µM].

Consider `COc1ccc(C)cc1S(=O)(=O)Nc1cc2c3c(c1)CCC(=O)N3CCC2`, for which the activation (reporter increase) is 150% [at 12.5 µM] (active).

In the case of `COc1ccc(NC(=O)N(C)C[C@@H]2Oc3ccc(NC(=O)Cc4cn(C)c5ccccc45)cc3CC(=O)N([C@@H](C)CO)C[C@H]2C)cc1`, the activation (reporter increase) was -1.9%.

For the compound `CC(=O)N(C)C[C@@H]1Oc2cc(-c3cccnc3)ccc2S(=O)(=O)N([C@@H](C)CO)C[C@H]1C`, the activation (reporter increase) was 0.602%.

Consider `CO[C@H]1CN(C)C(=O)c2cc(NS(=O)(=O)c3ccccc3)ccc2OC[C@H](C)N(C)C[C@@H]1C`, for which the activation (reporter increase) is 0.654%.

Take `CC1CCCCC1NC(=O)/C(C#N)=C/C=C/c1ccccc1[N+](=O)[O-]` (stereo not given): the activation (reporter increase) is 102% [at 12.5 µM] (active).

In the case of `CC(C)NC(=O)N(C)C[C@@H]1Oc2c(NC(=O)c3cnccn3)cccc2C(=O)N([C@@H](C)CO)C[C@@H]1C`, the activation (reporter increase) is 4.6%.

As for `CCC(=O)N[C@H]1C=C[C@@H](CC(=O)NCC2CCCCC2)O[C@H]1CO`, the activation (reporter increase) was -4.01%.

Consider `COc1cccc(-n2cc3c(c2-c2ccccc2)c(=O)n(C)c(=O)n3C)c1`, for which the activation (reporter increase) was 13% [at 12.5 µM].

Consider `CN1C(=O)c2cc(NS(=O)(=O)c3ccc(Cl)cc3)ccc2OC[C@H]2O[C@@H](CC(=O)O)CC[C@H]21`, for which the activation (reporter increase) was 37.8%.

`C[C@H]1CN([C@@H](C)CO)C(=O)c2cccc(NC(=O)Nc3ccc(F)cc3)c2O[C@H]1CN(C)S(=O)(=O)c1cn(C)cn1`: the activation (reporter increase) was 4.09%.
